Measured values: PubChem BioAssay AID449762 (Southern Research Specialized Biocontainment Screening …, 2010)
The whole screen tested about 330,000 compounds, of which about 1,900 (0.58%) were called active. About 4% were inconclusive and are not listed. The list is a sample of the results. Potency and affinity values are given separately. A number with no mark means an inactive call. Rule as the data show it: inconclusive = inhibition above about 70% without an active follow-up result; inactive = below that.

Assay: M. tuberculosis growth inhibition, HTS (AID 449762);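 also: bacterial growth assessed after seven days of incubation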
Conditions: M. tuberculosis H37Rv growth inhibition, 7H9 media; at 25 µM; stronger effect = higher value

| Structure (SMILES) | inhibition [%] |
| --- | --- |
| COc1ccc(C(CNC(=O)c2ccc(Br)o2)N2CCN(C)CC2)cc1 (stereo unspecified) | 2.14 |
| CC(OC(=O)COc1ccccc1Cc1ccccc1)C(=O)N(C)c1ccccc1 (stereo unspecified) | -4.05 |
| CC(=O)Nc1ccc(NC(=O)C(C)OC(=O)COc2ccc(Nc3ccccc3)cc2)cc1 (stereo unspecified) | 40.1 |
| CN(CC(=O)Nc1ccc(Cl)cc1)C(=O)C1=COCCO1 | -13.8 |
| Cc1ccc(NS(=O)(=O)c2c(C)[nH]c(C)c2C(=O)N2CCCC2)cc1 | 2.46 |
| N#C/C(=N/Nc1ccccc1[N+](=O)[O-])C(N)=S | -5.6 |
| Oc1ccccc1N=N/C(=N/Nc1ccccc1O)c1ccccc1 | 10.4 |
| COc1ccc(-c2nc(CN3CCCCC3c3cccnc3)c(C)o2)c(F)c1 (stereo unspecified) | 3.24 |
| c1ccc(Oc2cccc(OCCCCN3CCCC3)c2)cc1 | 1.38 |
| CN1CCN(C(=O)c2cnn3c2NC(c2ccccc2)CC3C(F)(F)F)CC1 (stereo unspecified) | -19.6 |
| CCN(CC)CCCN(Cc1cc2cc3c(cc2[nH]c1=O)OCO3)C(=S)Nc1ccccc1OC | -4.51 |
| C[n+]1nc(Nc2ccccc2)sc1-c1ccc(O)cc1 | 4.57 |
| CCc1ccc(Nc2n[n+](-c3ccccc3)c(-c3ccc(C(=O)O)cc3)s2)cc1 | 4.87 |
| O=C(NCc1cccs1)c1cc(S(=O)(=O)N2CCOCC2)ccc1N1CCCC1 | 5.48 |
| Cc1ccccc1CN1CCN(c2ccc(S(=O)(=O)N3CCCC3)cn2)CC1 | -6.22 |
| COC(=O)C1C(=O)C2=C(CC1C)NC(C)=C(C(=O)OC(C)C)C2c1ccc(C)o1 (stereo unspecified) | 2.94 |
| COc1ccc(-n2nnnc2S(=O)(=O)Cc2ccc(C(=O)O)cc2)cc1 | -3.99 |
| COc1cc(OC)cc(-n2nnnc2SCC(=O)N2CCCC2)c1 | -5.03 |
| CCCCn1c(C)c(C(=O)O)c2cc(OC)c3ccccc3c21 | 17.8 |
| COc1cc(C(=O)NCCc2cn3ccc(C)cc3n2)cc(OC)c1OC | -5.75 |
| CN=c1scc(-c2ccccc2F)n1/N=C/c1ccc[nH]1 | 67.8 |
| CN=c1scc(-c2cccs2)n1/N=C/c1ccccc1O | -8.02 |
| C[C@H](CO)N1C[C@H](C)[C@@H](CN(C)Cc2ccc(C(=O)O)cc2)Oc2c(NS(=O)(=O)c3ccc(F)cc3)cccc2C1=O | -2.1 |

| Structure (SMILES) | inhibition [%] |
| --- | --- |
| O=C(NCc1nnc(SCC(=O)N2CCOCC2)o1)c1c(F)cccc1Cl | -6.01 |
| COc1cccc(OCC(=O)N(C)Cc2nc(-c3cccc(C)c3)no2)c1 | 1.4 |
| COc1ccc(O)c(C(=O)c2cnn(C(=O)c3cccc(S(=O)(=O)N4CCOCC4)c3)c2)c1 | -2.2 |
| CCN(CC(=O)NCc1cccs1)C(=O)c1ccc(C)o1 | 2.46 |
| CCN(CC(=O)NCc1cccs1)C(=O)c1ccc(-c2ccc(F)cc2)o1 | -1.53 |
| CCOc1ccc(S(=O)(=O)N2CCN(C(=O)CN3C(=O)NC4(CCCC4)C3=O)CC2)cc1 | -3.03 |
| Cc1oc(C(=O)Nc2ccc(C(=O)O)cc2)cc1COc1ccccc1 | -2.76 |
| Cc1ccc(OCc2cc(C(=O)Nc3ccccc3)oc2C)cc1 | 0.92 |
| COc1ccc(CCNC(=O)c2cc(C(C)C)on2)cc1OC | -0.84 |
| Cc1cccc2c1NC(=O)/C2=C\C(=O)c1cccs1 | -9.89 |
| CCc1ccc2c(c1)C(O)(CC(=O)c1cccs1)C(=O)N2 (stereo unspecified) | 10.1 |
| N#Cc1c(-c2ccccc2)c(-c2ccccc2)nn(CC(=O)NNC(=O)Nc2ccc(Cl)cc2)c1=O | 3.84 |
| N#Cc1c(-c2ccccc2)c(-c2ccccc2)nn(CC(=O)NNC(=O)Nc2ccccc2)c1=O | -9.35 |
| COc1ccc(NC(=O)C23CC4CC(CC(Cl)(C4)C2)C3)cc1S(=O)(=O)N1CCOCC1 | 1.2 |
| COC(=O)Cc1ccc(NC(=O)c2ccc3c(c2)C(=O)N(Cc2ccco2)C3=O)cc1 | -5.45 |
| CCOC(=O)c1c(NC(=O)CC2SC(N)=NC2=O)sc(C)c1C (stereo unspecified) | 0.41 |
| O=S(=O)(NCCN1CCCC1)c1ccc(Br)cc1 | 0.37 |
| CN1CCN(Cc2nc3ccccc3c(=O)n2Cc2nc(-c3ccc([N+](=O)[O-])cc3)cs2)CC1 | 3.59 |
| CCOc1ccc(-c2csc(Cn3c(CN4CCN(C)CC4)nc4ccccc4c3=O)n2)cc1 | 8.95 |
| CCCCN(C(=O)c1ccc(C#N)cc1)c1c(N)n(CCC)c(=O)[nH]c1=O | -1.21 |
| O=C(CN1CCCCC1)NC(=O)NC1CCCCC1 | -4.76 |
| COc1cc(O)cc2occ(-c3ccc(O)cc3)c(=O)c12 | -14.1 |
| Cc1nnc(SCC(=O)NC2CCCCC2)n1N | 3.31 |

| Structure (SMILES) | inhibition [%] |
| --- | --- |
| Cc1ccc(NC(=O)C(C)Sc2nc(-c3ccccc3)cc(=O)[nH]2)cc1 (stereo unspecified) | 14 |
| C=CCn1c(N)cc(=O)nc1SC(C)C(=O)Nc1ccc(C(=O)OCC)cc1 (stereo unspecified) | 6.39 |
| CCc1ccccc1NC(=O)C1CCCN(c2nn3c(=O)cc(C)nc3s2)C1 (stereo unspecified) | -6.18 |
| O=C(COC(=O)c1cc(S(=O)(=O)N2CCOCC2)ccc1F)c1ccccc1 | 0.68 |
| O=C(Nc1cccc(NC(=O)c2cc([N+](=O)[O-])ccc2Cl)n1)c1cc([N+](=O)[O-])ccc1Cl | 10.1 |
| Cc1sc2ncnc(N3CCC(C(=O)Nc4ccc(C#N)cc4)CC3)c2c1C | 7.85 |
| CCc1cccc(NC(=O)C2CCN(c3ncnc4sc(C)c(C)c34)CC2)c1 | 22.6 |
| COc1cc(-c2noc(C)c2C(=O)NCc2ccc(C)o2)cc(OC)c1OC | 3.84 |
| CC(=O)c1c(C)[nH]c(C(=O)OCC(=O)NCc2cccs2)c1C | 7.06 |
| CC(C)Nc1nc(NC(C)C)nc(N(C)C(N)=O)n1 | 1.68 |
| CC(C)Nc1nc(NC(C)C)nc(N(C)C#N)n1 | 0.57 |
| C=CC[C@H](CC(=O)OC(C)(C)C)C(=O)OC[C@H]1CCCN1C(=O)[C@@H](CC=C)CC(=O)N(CCO)Cc1ccccc1 | -3.24 |
| C[C@@H](NC(=O)c1[nH]cnc1C(=O)Nc1cccc(Cl)c1)c1ccccc1 | 56.8 |
| C[C@H](NC(=O)c1[nH]cnc1C(=O)Nc1cccc(Cl)c1)c1ccccc1 | 48.7 |
| O=C(CN(Cc1ccccc1)C(=O)CNS(=O)(=O)c1ccc(F)cc1)NCC1CCCO1 (stereo unspecified) | -5.05 |
| Cc1nn(-c2ccccc2)c(Cl)c1/C=N/NC(N)=O | -5.57 |
| Cc1nn(C)c(C)c1/C=C/C(=O)c1ccccc1 | 7.75 |
| O=C(c1cccc(C(F)(F)F)c1)c1c[nH]c(C(=O)NCCCN2CCOCC2)c1 | 2.14 |
| Cc1cc(S(=O)(=O)Nc2ccc3cn[nH]c3c2)c(C)cc1Cl | -3.66 |
| O=C(Nc1ccc2[nH]ncc2c1)c1ccccc1Cl | -3.21 |
| O=Cc1cc(Br)c(OC(=O)N2CCOCC2)c(Br)c1 | 5.26 |
| OCc1cn(-c2ccccc2)nc1-c1ccc(-c2nn(-c3ccccc3)cc2CO)cc1 | 0.63 |
| Cc1ccc(-c2nn(-c3ccccc3)cc2CO)cc1 | 4.76 |

| Structure (SMILES) | inhibition [%] |
| --- | --- |
| CC(C)[C@]1(c2ccc(Cl)cc2)ON(c2ccccc2C(F)(F)F)C1=O | 1.98 |
| O=C(CCc1nc2ccccc2c(=O)[nH]1)Nc1nnc(SCc2ccc(Cl)cc2)s1 | -0.53 |
| Cn1ccnc1SCC(=O)NCC(=O)Nc1ccc(F)c(F)c1F | 1.26 |
| c1ccc(-c2nc(NC3CCCC3)c3ccccc3n2)cc1 | 11.8 |
| c1ccc(CN2CCC(Nc3nc(-c4cccnc4)nc4ccccc34)CC2)cc1 | 10.5 |
| O=C(Nc1ccc(Cl)c(Cl)c1)c1ccc(Cl)c(Cl)c1 | 1.7 |
| O=C(Nc1ccncc1)c1ccc(Cl)c(Cl)c1 | 4.84 |
| CC(=O)Nc1ccc2nc3ccccc3nc2c1 | -9.66 |
| O=C(Nc1ccc2nc3ccccc3nc2c1)c1ccccc1 | -0.69 |
| COc1ccc(C)cc1NC(=O)CN1CCCC1c1ccc2c(c1)OCCCO2 (stereo unspecified) | 5.61 |
| COc1ccc(NC(=O)CCCCCN2C(=O)c3ccccc3C2=O)c(OC)c1 | -6.73 |
| C/C(=N\Nc1ccccc1Cl)c1ccc(-n2ccnc2)cc1 | 58.6 |
| C/C(=N\Nc1cccc(Cl)c1)c1ccc(-n2ccnc2)cc1 | 0.99 |
| COc1cccc(-c2cc(C(F)(F)F)c(C#N)c(=O)[nH]2)c1 | -9.57 |
| Cc1csc(=Nc2ccccc2)n1Cc1ccco1 | 11.3 |
| N#Cc1c(NC(=O)CSc2nnnn2C2CCCCC2)sc2c1CCCC2 | -13.1 |
| Cn1nnnc1SCC(=O)Nc1nc2c(s1)CCCC2 | 2.88 |
| Cc1ccc(N(CC(=O)NCc2ccco2)C(=O)CCC(=O)Nc2nccs2)c(C)c1 | 1.4 |
| Cc1cc(N2CCC(C(=O)N3CCN(c4cccc(C)c4C)CC3)CC2)n2ncnc2n1 | -0.67 |
| COc1ccc2cc(C(=O)/C=C/c3cc(OC)c(O)c(OC)c3)ccc2c1 | 36.1 |
| COc1ccc(/C=C/C(=O)c2ccc(OC)cc2OC)cc1 | 58.4 |
| CC(=O)c1cccc(N2C(=NC(=O)CCc3ccccc3)SC3CS(=O)(=O)CC32)c1 (stereo unspecified) | 1.65 |
